Drawing on PubChem BioAssay AID686960 (The Scripps Research Institute Molecular Screening Center, 2013), this text covers IC50 for 1 molecule.

The other results are listed elsewhere or left out. A number with no mark means an inactive call. Cut-off read from the data, not from the text of the source: active = IC50 below about 10 µM; inactive = the rest.

This assay can be described thus: inhibitors of DNA CAG/GTC TO-PRO-1 complex, dose response, counter-screen for rCAG RNA repeat binder project, biochemical, fluorescence, TO-PRO-1 dye (AID 686960). Particulars: DNA CAG/GTC duplex TO-PRO-1 dye displacement fluorescence. For orientation: A counterscreen serves to expose hits that act by an unwanted route or on another target.

As usually defined, the IC50 is the concentration that gives 50% inhibition. `O=C1CC(=O)N(Cc2ccccc2)C(=O)N1CCCCCCN1C(=O)CC(=O)N(Cc2ccccc2)C1=O`: the IC50 is 11.5 µM.
